Assay [1] deals with Retinoic acid receptor RXR-alpha (Homo sapiens) (UniProt P19793). Briefly: qHTS assay to identify small molecule agonists of the RXR signaling pathway (AID 1159527; calls by dose curve; further: nearly all actives have a fitted effect of over 35% in size; further: potency means the concentration at half of the fitted maximal effect). The essentials: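 qHTS of the Tox21 10K library in GeneBLAzer RXR-alpha HEK 293T cells carrying a beta-lactamase reporter […]; 16 hr treatment, 9-cis retinoic acid as agonist control, FRET read-out.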
On the technique in general: Quantitative high-throughput screening tests each substance at several concentrations.

Assay [2] in a line: qHTS assay to identify small molecule agonists of the RXR signaling pathway - cell viability counter screen (AID 1159529). Further: series mostly up to about 77 µM; nearly all actives have a fitted effect of over 50% in size. In a few lines: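 Cell viability is measured by CellTiter-Glo luminescence, 30 min at room temperature, in wells already read for beta-lactamase. Engineered HEK 293T cells (RXR-alpha-UAS-bla) are dosed 16 hr at 37 C. Tetraoctyl ammonium bromide serves as positive control.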

Assay [3] can be described thus: qHTS assay to identify small molecule antagonists of the retinoid acid receptor (RAR) signaling pathway - cell viability counter screen (AID 1159551). Further: nearly all actives have a fitted effect of over 35% in size. In a few lines:
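Cytotoxicity counter screen: ATP content quantified by CellTiter-Glo luminescence in C3RL4 cells treated 6 hr at 37 C with compound and retinol (1 uM final). Cells plated at 1,000/well and cultured overnight before dosing.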

The nature of assay [4]: qHTS assay to identify small molecule antagonists of the retinoic acid receptor (RAR) signaling pathway (AID 1159552; further: nearly all actives have a fitted effect of over 50% in size; further: potency means the concentration at half of the fitted maximal effect). In a few lines: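 Quantitative HTS in C3RL4 RARE-luciferase reporter cells. Compounds were added with 1 uM (final) retinol; luminescence was read after 6 hr.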
The nature of assay [5]: qHTS assay to identify small molecule agonists of the retinoic acid receptor (RAR) signaling pathway (AID 1159553). Further: potency means the concentration at half of the fitted maximal effect. In a few lines:
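Luminescence was measured 30 min after luciferase reagent addition at room temperature. Before that, C3RL4 reporter cells (1,000 per well, plated overnight) were treated with compound for 6 hr at 37 C and 5% CO2.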

Assay [6] in a line: qHTS assay to identify small molecule antagonists of the estrogen related receptor (ERR) signaling pathway - cell viability counter screen (AID 1224818).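 Further: series mostly up to about 46 µM; viability measured after 17.5 h of compound exposure.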 The essentials:
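Cytotoxicity counter screen: fluorescence from CellTiter-Fluor, added after 17.5 h compound exposure at 37 C and read 30 min later. ERR cell line seeded at 2,000 cells/well, preincubated 6 h before dosing.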

Assay [7] is described as follows: qHTS assay to identify small molecule antagonists of the estrogen related receptor (ERR) signaling pathway (AID 1224819; further: potency means the concentration at half of the fitted maximal effect; nearly all actives have a fitted effect of over 50% in size). The essentials:
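LOPAC library screened for antagonism as reduced One-Glo luminescence in ERR reporter cells (2,000/well). Compounds were added after 6 h pre-incubation and left 18 h at 37C; reading followed a 30 min room-temperature reagent step.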

The nature of assay [8]: qHTS assay to identify small molecule agonists of the estrogen related receptor (ERR) signaling pathway (AID 1224820). The essentials: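 Following a 6 h settling period, 2,000 ERR cells per well receive DMSO-dissolved compounds by pin tool and incubate 18 h at 37 C; agonist activity is scored from One-Glo luminescence read 30 min post-addition.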
The nature of assay [9]: qHTS assay to identify small molecule antagonists of the estrogen related receptor signaling pathway with the pleiotropic PPARgamma coactivator (PGC) cell viability counter screen (AID 1224822; further: series mostly up to about 46 µM). In a few lines: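 Viability counter-screen read by fluorescence intensity after 30 min with CellTiter-Fluor at 37 C; PGC/ERR reporter cells were exposed to compounds for 17.5 h at 37 C following a 6 h preincubation.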

Drawing on PubChem BioAssay (Tox21), this text covers Potency and outcome for 39 compounds.

“And” between values parts separate entries of the source, which are not always exact repeats. Equal values may be shown once. Inconclusive results are not listed. The source holds several records for some structures; these can differ, active in one and inactive in another. The source made the active and inactive calls. Unless noted, the call rests on the fitted dose curve; in most records, active means well fitted curve in the direction sought with a large enough effect in the repeat runs; inconclusive means weak or mixed curves; inactive means no such curve, though single readings can be large; an effect the other way counts as inactive or inconclusive.

Chain of Retinoic acid receptor RXR-alpha (Homo sapiens) (P19793 whole entry, looked up): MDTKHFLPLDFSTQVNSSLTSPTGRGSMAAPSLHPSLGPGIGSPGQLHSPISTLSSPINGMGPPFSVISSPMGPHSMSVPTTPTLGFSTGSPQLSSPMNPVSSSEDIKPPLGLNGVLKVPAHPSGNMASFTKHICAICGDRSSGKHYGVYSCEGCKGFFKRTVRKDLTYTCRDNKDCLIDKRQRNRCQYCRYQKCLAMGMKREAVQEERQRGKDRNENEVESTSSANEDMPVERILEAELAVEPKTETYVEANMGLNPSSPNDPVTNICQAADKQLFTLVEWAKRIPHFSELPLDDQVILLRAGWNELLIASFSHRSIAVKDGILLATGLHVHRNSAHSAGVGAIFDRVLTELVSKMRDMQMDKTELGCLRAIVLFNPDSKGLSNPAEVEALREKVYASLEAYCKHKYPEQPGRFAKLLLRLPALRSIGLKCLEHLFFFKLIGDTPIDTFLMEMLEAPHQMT

For `CC(C)CC(C)CC(O)CC(C)C` (centres undefined), the Potency result in [1], in [2], in [4] and in [5] was “inactive” each time. Also, the compound was classed as inactive in [3].

Consider `C#C[C@]1(O)CC[C@H]2[C@@H]3CCC4=CC(=O)CC[C@@H]4[C@H]3CC[C@@]21CC`, for which the Potency result in assay [1] and in assay [2] was “inactive” throughout.

Take `O=[N+]([O-])c1ccc(O)cc1`: the Potency entry in [1], in assay [2], in assay [4] and in [5] was “inactive” in each case. Further, the compound was called inactive in assay [3].

`CCCCCCCCCCCCCC(=O)OC(C)C`: the Potency result in [1], in [2], in assay [4] and in [5] was “inactive” in each case. In assay [3], the outcome was inactive.

As to `CO[C@H]1C=CO[C@@]2(C)Oc3c(C)c(O)c4c(O)c(c(/C=N/N5CCN(C)CC5)c(O)c4c3C2=O)NC(=O)/C(C)=C\C=C[C@H](C)[C@H](O)[C@@H](C)[C@@H](O)[C@@H](C)[C@H](OC(C)=O)[C@@H]1C`, the Potency result in [1], in assay [2], in assay [4] and in [5] was “inactive” throughout. The compound was classed as inactive in assay [3].

Turning to `CCOCCO`, the Potency result in assay [1], in assay [2], in assay [4] and in assay [5] was “inactive” in each case. Also, the result in [3] was inactive.

As for `CCCCCCCCOc1ccc(C(=O)c2ccccc2)c(O)c1`, the Potency entry in [1], in assay [2], in assay [4] and in assay [5] was “inactive” throughout. For the same compound, the compound was classed as inactive in [3].

Take `CCCCCCCCCCCCCCCCCC(=O)OCC(O)CO` (centres undefined): the Potency result in assay [1], in assay [2], in [4] and in assay [5] was “inactive” each time. Besides, the compound was classed as inactive in assay [3].

For `COCC(C)N` (centres undefined), the Potency entry in assay [1], in assay [2], in assay [4] and in assay [5] was “inactive” each time. For the same compound, the result in [3] was inactive.

For `OC[C@@H](O)[C@@H](O)[C@H](O)[C@H](O)CO`, the Potency result in assay [1], in [2], in assay [4] and in assay [5] was “inactive” in each case. Also, the result in [3] was inactive.

`CC1(C)O[C@@H]2[C@@H](CO[C@@]3(COS(N)(=O)=O)OC(C)(C)O[C@@H]23)O1`: the Potency in assay [1] is 17.4 µM (active) and inactive. Further, the Potency result in assay [2], in assay [4] and in assay [5] was “inactive” throughout. In addition, in [3], the result was inactive.

For the compound `COc1cc(C=O)ccc1O`, the Potency entry in assay [1], in assay [2], in assay [4] and in [5] was “inactive” in each case. Also, the result in assay [3] was inactive.

Take `CCCCOC(=O)CCCCCCCCC(=O)OCCCC`: the Potency entry in [1], in assay [2], in [4] and in assay [5] was “inactive” throughout. Moreover, the call in assay [3] was inactive.

`Cc1c(N(C)C)c(=O)n(-c2ccccc2)n1C`: the Potency entry in [1] and in [2] was “inactive” throughout. Besides, the call in assay [3] was inactive.

In the case of `COC1=CC(=O)C[C@@H](C)[C@]12Oc1c(Cl)c(OC)cc(OC)c1C2=O`, the Potency result in assay [1], in [2] and in [5] was “inactive” throughout. Also, the outcome in [3] was inactive. Moreover, the Potency in assay [4] was 9.6 µM (active).

As for `NC(=O)c1ccc([N+](=O)[O-])cc1Cl`, the Potency entry in [1], in [2], in assay [4] and in assay [5] was “inactive” in each case. In addition, the call in assay [3] was inactive.

In the case of `COC(=O)c1ccc(C=O)cc1`, the Potency entry in assay [1], in assay [2], in [4] and in assay [5] was “inactive” in each case. In addition, the compound was classed as inactive in assay [3].

Consider `CCCCNC(=O)NS(=O)(=O)c1ccc(N)cc1`, for which the Potency entry in assay [1], in assay [2], in assay [4] and in assay [5] was “inactive” in each case. Besides, in assay [3], the result was inactive.

As to `CC(=O)/C=C/C1=C(C)CCCC1(C)C`, the Potency result in [1] and in assay [2] was “inactive” in each case. For the same compound, the call in assay [3] was inactive.

Take `CCCCC/C(C=O)=C\c1ccccc1`: the Potency result in assay [1], in assay [2], in [4] and in assay [5] was “inactive” throughout. Besides, the outcome in [3] was inactive.

As for `COC(=O)c1ccc(O)cc1`, the Potency entry in assay [1] was “inactive and 6.16 µM (active)”. Further, the Potency entry in [2], in assay [4] and in assay [5] was “inactive” each time. Also, the compound was called inactive in assay [3].

Take `CCn1cc(C(=O)O)c(=O)c2ccc(C)nc21`: the Potency result in [1], in assay [2], in assay [4] and in assay [5] was “inactive” in each case. In addition, in [3], the outcome was inactive.

Turning to `O=C(O)CCCCC1CCSS1` (centres undefined), the Potency result in [1] and in [2] was “inactive” each time. Besides, the call in assay [3] was inactive.

As for `CC(C)=CCC/C(C)=C/CO`, the Potency result in [1] and in assay [2] was “inactive” in each case. In addition, the result in [3] was inactive.

`NC(N)=NC(N)=NCCc1ccccc1`: the Potency result in assay [1], in [2], in [4] and in assay [5] was “inactive” each time. Moreover, the outcome in assay [3] was inactive.

Consider `Cc1c(N(C)CS(=O)(=O)O)c(=O)n(-c2ccccc2)n1C`, for which the Potency result in assay [1], in assay [2], in [4] and in [5] was “inactive” throughout. In [3], the outcome was inactive.

In the case of `COc1ccc(O)cc1`, the Potency entry in assay [1] and in assay [2] was “inactive” throughout. In addition, the outcome in assay [3] was inactive.

`COCCOCCOC`: the Potency entry in [1], in assay [2], in assay [4] and in [5] was “inactive” throughout. In assay [3], the outcome was inactive.

Regarding `C[C@]12C=CC(=O)C=C1CC[C@@H]1[C@@H]2C(=O)C[C@@]2(C)[C@H]1CC[C@]2(O)C(=O)CO`, the Potency result in [1], in assay [2], in [4] and in [5] was “inactive” in each case. In [3], the compound was called inactive.

As to `C1CNCCN1`, the Potency in assay [1] is 11.3 µM (active) and inactive. Further, the Potency result in assay [2], in assay [4] and in [5] was “inactive” each time. Besides, the outcome in assay [3] was inactive.

For the compound `O=c1cc[nH]c(=O)[nH]1`, the Potency result in [1], in [2], in assay [4] and in assay [5] was “inactive” in each case.

As for `CCCCCCCC(=O)OCC(O)CO` (centres undefined), the Potency entry in assay [1], in assay [2], in [4] and in assay [5] was “inactive” each time. Further, the compound was called inactive in assay [3].

Regarding `C[C@]12CC[C@@H]3c4ccc(O)cc4C[C@@H](CCCCCCCCCS(=O)CCCC(F)(F)C(F)(F)F)[C@H]3[C@@H]1CC[C@@H]2O` (some centres undefined), the Potency entry in assay [1], in assay [2], in assay [4] and in assay [5] was “inactive” each time. Further, the result in [3], in [6], in [8] and in assay [9] was inactive. Further, the Potency in [7] was 7.22 µM (active).

As for `COc1cc(O)c(C(=O)c2ccccc2)cc1S(=O)(=O)O`, the Potency entry in assay [1], in [2], in assay [4] and in assay [5] was “inactive” each time.

With `O=C(OCc1ccccc1)c1ccccc1`, the Potency entry in [1], in assay [2] and in [4] was “inactive” in each case. Besides, the Potency in assay [5] was 2.43 µM (active) and 29.8 µM (active).

`CN/C(=C\[N+](=O)[O-])NCCSCc1ccc(CN(C)C)o1`: the Potency result in assay [1], in [2], in assay [4] and in assay [5] was “inactive” throughout. The compound was classed as inactive in [3], in assay [6] and in assay [9].

Take `COc1ccccc1O`: the Potency result in [1] and in [2] was “inactive” in each case. In addition, the outcome in assay [3], in assay [6] and in assay [9] was inactive.

Turning to `C[C@]12CC[C@@H]3c4ccc(O)cc4CC[C@H]3[C@@H]1CCC2=O`, the Potency result in [1] and in assay [2] was “inactive” in each case. For the same compound, the result in [3], in assay [6] and in assay [9] was inactive.

As for `CCCCOCCOCCOC(C)=O`, the Potency entry in [1], in [2], in [4] and in [5] was “inactive” throughout.
